Structures are written as SMILES. Results filed as inconclusive are left out. A call without a number means that no potency is given here. Active and inactive are the calls of the source. Calls come from the whole dose curve.

The test is described as follows: qHTS for Inhibitors of Cell Surface uPA Generation: Wild-type Protective Antigen (WT-PrAg) Counterscreen for Cherry-picked Compounds. The following applies: cells, WT protective antigen toxicity counterscreen; series mostly up to 115 µM.
`O=c1[nH]c(SCc2cccc(Cl)c2)nc2ccccc12`: the Potency result is “inactive”.
As for `O=C(CCCOc1ccc(Cl)cc1Cl)NCc1ccncc1`, the Potency result was “inactive”.
As for `O=C(NCc1ccco1)/C(=C\c1cccs1)NC(=O)c1ccccc1`, the entry is “inactive”; as for `COCC(=O)N1CCC(n2nccc2NC(=O)c2ccccc2OC)CC1`, “inactive”.
`Cc1ccc(S(=O)(=O)Nc2nc(C)cc(N/N=C/c3ccc(O)cc3)n2)cc1`: the Potency result was “inactive”.
As for `Cc1oc(-c2ccccc2F)nc1CS(=O)(=O)CC(=O)NC1CCCC(C)C1C` (stereo not given), the Potency result is “inactive”.
The value for `CC(=O)c1cnc2nc(SCc3cccc(C)c3)nn2c1C` was “inactive”; that for `O=C(O)CSc1nnc(COc2ccccc2)n1-c1ccccc1` was “inactive”.
For `C[C@H](CO)N1C[C@H](C)[C@H](CN(C)S(=O)(=O)c2cn(C)cn2)Oc2ccc(NC(=O)Nc3ccc(C(F)(F)F)cc3)cc2CC1=O`, the Potency result is “inactive”.
Regarding `COC(=O)C1=C(c2cccc(OC)c2OC)C[C@@H]2CC[C@H]1N2C(=O)NC1CC1`, the Potency entry is “inactive”.
The value for `Cc1cc(N2C(=O)C(O)=C(C(=O)c3ccco3)C2c2ccc(Cl)cc2)no1` (stereo not given) was “inactive”; that for `O=C(c1ccc(F)c([N+](=O)[O-])c1)N1CC2CC(C1)c1cccc(=O)n1C2` (stereo not given) was “inactive”.
As for `CCC(C)NC(=O)c1ccc2nc(-c3ccc(OC)c(OC)c3)c(-c3ccc(OC)c(OC)c3)nc2c1` (stereo not given), the entry is “inactive”.
As for `O=C(C1CCCCN1S(=O)(=O)c1ccc(F)cc1)N1CCN(c2ccccc2F)CC1` (stereo not given), the entry is “inactive”; as for `CC(NC(=O)C1CCC(C(=O)NC(C)c2ccccc2)CC1)c1ccccc1` (stereo not given), “inactive”.
As for `COc1ccc(/C(C)=N/N2CCOCC2)c(O)c1`, the Potency entry was “inactive”.
The value for `Cc1cc(NC(=O)COc2cccc([N+](=O)[O-])c2)no1` was “inactive”.
As for `O=C(COc1ncnc2sccc12)Nc1cccc(S(=O)(=O)N2CCCC2)c1`, the entry is “inactive”; as for `COC(/C=C/Nc1ccc(Cl)cc1)=C(C#N)C#N`, “inactive”; as for `C[C@H]([C@H](O)c1ccccc1)N(C)C(=O)CN`, “inactive”.
As for `O=[N+]([O-])c1cccc2c(N3CCOCC3)ccnc12`, the entry is “inactive”; as for `CCOc1ccc(NS(=O)(=O)c2coc(C(N)=O)c2)cc1`, “inactive”; as for `[N-]=[N+]=NC1C[C@H](n2ccc(=O)[nH]c2=O)O[C@@H]1CO` (stereo not given in full), “inactive”.
`COc1ccc(-n2nnnc2SCC(=O)Nc2nnc(C)s2)cc1`: the Potency entry is “inactive”.
For the compound `CCOC(=O)c1ccccc1N=Cc1c(O)c2ccccc2oc1=O`, the Potency entry was “inactive”.
The value for `O=C(NNC(=O)c1cccc(-n2cccc2)c1)c1ccc(F)cc1` was “inactive”; that for `Cc1ccccc1-c1nnc(SCC(=O)NCC2CCCO2)o1` (stereo not given) was “inactive”; that for `CCOC(=O)C1CCCN(CC(=O)Nc2ccc(C(=O)Nc3ccccc3OC)cc2)C1` (stereo not given) was “inactive”.
As for `Cc1ccc(/C=C/C(=O)O)cc1S(=O)(=O)N1CCc2ccccc21`, the entry is “inactive”.
On to `CCCCCn1c(=O)c(C(=O)Nc2ccccn2)c(O)c2ccccc21`, for which the Potency result was “inactive”.
With `COCc1c(C(=O)Nc2nc(C)cs2)oc2ccccc12`, the Potency result was “inactive”.
Consider `COc1ccc2nc(SC(C)C(=O)NC3(C#N)CCCCC3)[nH]c2c1` (stereo not given), for which the Potency result is “inactive”.
As for `Cc1nc(NC2CCCCC2)c2nnn(Cc3ccccc3Cl)c2n1`, the entry is “inactive”; as for `CCN(CC)S(=O)(=O)c1ccc(C(=O)Nc2cccc(C)c2)cc1`, “inactive”; as for `Cc1nc(C(=O)N2CCC(n3nccc3NC(=O)Nc3ccccc3Cl)CC2)cs1`, “inactive”.
As for `CCn1c(SC(C)C(=O)NC2CCCC2)nc2cc(S(N)(=O)=O)ccc21` (stereo not given), the entry is “inactive”; as for `CCOc1ccc(-c2n[nH]c(=S)n2Cc2ccccc2)cc1`, “inactive”.
Turning to `COc1ccc(CNC(=O)C2(CC3CC(c4ccccc4)=NO3)CCNCC2)cc1` (stereo not given), the Potency result is “inactive”.
The value for `COc1ccccc1C(=O)NCCC(=O)NCC(c1ccc(F)cc1)N1CCOCC1` (stereo not given) was “inactive”.
As for `CCc1ccc(OCC(=O)N(Cc2cccs2)C2CCS(=O)(=O)C2)cc1` (stereo not given), the entry is “inactive”.

Values taken from PubChem BioAssay AID720518 (National Center for Advancing Translational Sciences (NCATS), 2013).
